Source: PubChem
An excerpt weighted towards active compounds, which were near 3.1% of everything screened.
VDR inhibitor: vitamin D3 receptor (human) inhibition | VDR-SRC2-3 peptide fluorescence polarization, 2 h | Potency, µM, most hits filed as inhibitors | 0.93% of 400,000 active | AID 504847
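FP read-out; VDR + SRC2-3 coactivator peptide; 23 nl compound by pintool; 2 h RT incubation; reagents held at 4 deg C, protected from light.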
KAT2A inh: blocks human GCN5L2 histone acetyltransferase; Q92830; GCN5L2 HAT assay, ThioGlo1 CoA-SH fluorescence; Potency, µM (highest dose often 58.9 µM), most hits filed as inhibitors; 0.21% of 390,000 active
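Fluorescence readout, Ex340nm/Em540nm: ThioGlo1 (50uM final) reacts with free CoA thiol released as 20nM GCN5L2 acetylates H3(1-25) peptide (75uM) using acetyl-CoA (70uM). Compound and enzyme sat 15 min beforehand; 20 min room-temperature reaction.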
PI4K2A block: blocks human PI4K2A kinase activity; Q9BTU6; purified PI4K2A, ADP-Glo luminescence, 1 h; hits give low values; activity change, negative = inhibition, % at 76.9 µM; 0.13% of 420,000 active; AID 1346378; in the data active = activity change below about -50%; inconclusive = mostly about -30% to -49%
Target sequence (Q9BTU6 whole entry, looked up): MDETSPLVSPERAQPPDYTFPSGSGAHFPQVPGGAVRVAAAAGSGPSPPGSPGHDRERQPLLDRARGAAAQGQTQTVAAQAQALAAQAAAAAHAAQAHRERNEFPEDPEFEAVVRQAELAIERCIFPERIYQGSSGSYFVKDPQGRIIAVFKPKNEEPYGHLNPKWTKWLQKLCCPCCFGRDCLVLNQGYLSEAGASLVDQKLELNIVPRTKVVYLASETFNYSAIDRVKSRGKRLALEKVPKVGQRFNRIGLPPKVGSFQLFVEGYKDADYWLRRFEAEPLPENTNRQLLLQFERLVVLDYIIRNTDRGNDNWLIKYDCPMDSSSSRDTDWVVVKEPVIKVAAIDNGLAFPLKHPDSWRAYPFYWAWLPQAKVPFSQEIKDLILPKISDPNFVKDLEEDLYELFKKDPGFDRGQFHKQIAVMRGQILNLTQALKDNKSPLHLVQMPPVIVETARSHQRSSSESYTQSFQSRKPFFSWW
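ADP-Glo luminescence measured ADP generated by PI4K2A enzyme (4 ug/mL before mixing) with 1.2 mM PI substrate (pre-mix) and 300 microM ATP (pre-mix). Tris pH7.5 buffer with MgCl2, Triton X-100; 1 h reaction at ambient temperature.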
GLS inhibitor: blocks human kidney-isoform glutaminase activity; GLS enzymatic activity, qHTS titration; O94925; AID 624170; 0.21% of 410,000 active; Potency, µM (doses to about 45.5 µM), usual class: inhibitors
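hKGA; 45 mM KH2PO4 pH 8.2 + 0.02% Tween-20; cpd via pin tool; 1 mM Gln soln; GluOx/HRP/Amplex Red; RT 30 min; fluor. t0 & final.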
PLK1 PBD inh: inhibitors of human PLK1 polo-box domain binding; P53350; Plk1 PBD binding of FITC phosphopeptide, fluorescence polarization; 2.8% of 360,000 active; Potency, µM, hits mostly inhibitors; note: series mostly up to about 57 µM; nearly all actives have a fitted effect of over 65% in size
Large screens that a line does not name were inactive; ! = a repeat was not active. Unless noted, calls come from the whole dose curve; as a rule, active = well fitted curve in the direction sought with a large enough effect; inconclusive = small, poorly fitted or top-dose-only effect, or another doubt; inactive = no such curve, though single readings can be large; an effect the other way counts as inactive or inconclusive.

COC(=O)c1c(NC(=O)C2CC2)sc(C(=O)Nc2ccccc2)c1C	PLK1 PBD inh 27µM
CCOc1ccc(/C=N/n2c(-c3n[nH]c4c3CCC4)n[nH]c2=S)cc1	none (no result: VDR inhibitor, KAT2A inh, GLS inhibitor, PLK1 PBD inh)
CC(C)c1nn2c(=O)cc(COC(=O)c3ccco3)nc2s1	none (no result: PLK1 PBD inh)
Cc1ccccc1Nc1oc(-c2ccccc2)nc1-c1ccccc1F	none (no result: KAT2A inh, PI4K2A block, GLS inhibitor, PLK1 PBD inh)
O/N=C/c1ccccc1Oc1ccc(Cl)cc1	VDR inhibitor inconclusive, GLS inhibitor inconclusive, PLK1 PBD inh 8.4µM
[N-]=C=C1C(=S)NC(=O)[C@H]([n+]2ccccc2)[C@H]1c1ccc(Cl)cc1	VDR inhibitor 44.7µM, KAT2A inh 11.2µM, PLK1 PBD inh 26.7µM
Cc1cccc(C(=O)NC2C(=O)NNC2c2ccc(Cl)cc2)c1 (stereo unspecified)	VDR inhibitor inconclusive, GLS inhibitor 7.9µM
CN(C)c1ccc(C=C(C#N)C(=O)c2ccccc2)cc1Br	PLK1 PBD inh 0.84µM (no result: VDR inhibitor, KAT2A inh)
O=C1CCN(CCc2ccccc2)CCN1C(CSc1ccc(Br)cc1)c1ccccc1 (stereo unspecified)	none (no result: KAT2A inh, PI4K2A block, GLS inhibitor, PLK1 PBD inh)
COc1ccccc1CNC(=O)C(C)Sc1ccc(C)cc1 (stereo unspecified)	PLK1 PBD inh 21µM
O=C(NCc1cccnc1)C1CC(c2ccccc2Cl)=NO1 (stereo unspecified)	PLK1 PBD inh 26.7µM
c1ccc2c(c1)Nc1ccncc1S2	GLS inhibitor 10µM
CC(=O)N/N=C/c1cc(C(C)C)cc(/C=N/NC(C)=O)c1O	PLK1 PBD inh 21µM
O=C(NC1CCCCN(Cc2cccc(Cl)c2)C1=O)c1cccc([N+](=O)[O-])c1 (stereo unspecified)	none (no result: VDR inhibitor, KAT2A inh, GLS inhibitor, PLK1 PBD inh)
CC(=O)Nc1ccc(/C(C)=N/Nc2nc(N3CCOCC3)nc(N3CCOCC3)n2)cc1	VDR inhibitor inconclusive, PLK1 PBD inh 30µM
Cc1cc(Cl)nc2c(C(C)C)cccc12	PLK1 PBD inh 16.8µM
CC(C)CSC1=NSC2=NC(=O)/C(=C\c3ccccc3)C(=N)N12	PLK1 PBD inh 27µM
Cc1ccc2nc3c(cc2c1)CN(Cc1ccco1)C(=NCC1CCCO1)S3 (stereo unspecified)	VDR inhibitor inconclusive, PLK1 PBD inh 27µM
COc1cc(OC)cc(N2CC(C)(C)C2=O)c1	PLK1 PBD inh 21µM
CCC1C(=O)C(C)(C)C(=O)OC1c1ccc([N+](=O)[O-])cc1 (stereo unspecified)	none
Cc1cccc(NC(=O)N(C)Cc2cccs2)c1	KAT2A inh 32µM
CC(C)[C@H]1COCCS(=O)(=O)N1Cc1ccccc1-c1ccc(C(C)(C)C)cc1	none
Nn1cc(-c2ccccc2)nc1SCC(=O)NCC1CCCO1 (stereo unspecified)	none
COc1cc2cc(C(=O)Nc3ccccc3)c(N)nc2cc1OC	PLK1 PBD inh 23.8µM
CCSc1ncc(Cl)c(C(=O)N(Cc2ccc(N(C)C)cc2)Cc2ccco2)n1	none (no result: PLK1 PBD inh)
CCCC(c1nnnn1CCOC)N1CCN(c2nc3ccccc3s2)CC1 (stereo unspecified)	VDR inhibitor inconclusive, GLS inhibitor inconclusive, PLK1 PBD inh 5.3µM
O=C1C=C(Nc2ccccc2O)c2ccccc2C1=O	PI4K2A block inconclusive
NNC(=O)c1[nH]c2ccc(Br)cc2c1-c1ccccc1	VDR inhibitor inconclusive, GLS inhibitor inconclusive
CCOC(=O)c1ccc2ncc(C(=O)OCC)c(Nc3ccc(N4CCOCC4)cc3)c2c1	none
COc1ccc(/C=C/C(=O)Nc2c(C(=O)O)[nH]c3ccccc23)cc1OC	VDR inhibitor inconclusive, PLK1 PBD inh 26.7µM
CCOC(=O)C(C)N1C(=O)S/C(=C\c2ccc(-c3ccccc3C(=O)O)o2)C1=O (stereo unspecified)	GLS inhibitor 12.6µM, PLK1 PBD inh inconclusive
Oc1ccc(Nc2nc(-c3ccccc3F)nc3ccccc23)cc1	none
CCOC(=O)c1sc(N)c(C(=O)OCC)c1C	none
COc1ccc(CC2CCN(c3ncnc4sccc34)CC2)cc1	none (no result: VDR inhibitor, KAT2A inh, GLS inhibitor, PLK1 PBD inh)
N#CC(c1ccc(Cl)cc1)c1ncc(C(F)(F)F)cc1Cl (stereo unspecified)	none
